# Source: PubChem BioAssay AID1159580 (chemical genetic matrix, 2015)
# Out of some 5,500 compounds screened, about 2,000 (36%) were called active. Inconclusive results (about 18%) are left out. This is one part of the list. Values without a mark were called inactive. Rule as the data show it: active = normalized growth mostly below about 0.91 (no sharp cut-off); inconclusive = no clear call, values can overlap the other calls; inactive = mostly above about 0.92.
# Test: chemical genetic growth profiling, strain panel (AID 1159580);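 also: tested at 20 µM; growth read once vehicle control cultures reached saturation at 30 °C; 1 = growth at the plate median or of vehicle wells; lower values mean less growth of the strain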
# Settings: S. cerevisiae deletion strains, growth OD
# [1] = locus YHR030C, strain SLT2, active compounds read low
# [2] = locus YHR079C, strain IRE1, active compounds read low
# [3] = locus YJL095W, strain BCK1, active compounds read low
# [4] = locus YJR066W, strain TOR1, active compounds read low
# [5] = locus YLR113W, strain HOG1, active compounds read low
# [6] = locus YNL183C, strain NPR1, active compounds read low
# [7] = locus YOR231W, strain MKK1, active compounds read low
# [8] = locus YPL256C, strain CLN2, active compounds read low
compound,measurement,setting,value
CC1(C)O[C@@H]2[C@@H](CO[C@@]3(COS(N)(=O)=O)OC(C)(C)O[C@@H]23)O1,normalized growth,"locus YAL021C, strain ccr4, active compounds read low",1.03
same,normalized growth,"locus YAL026C, strain drs2, active compounds read low",1.03
same,normalized growth,"locus YAL030W, strain snc1, active compounds read low",1.01
same,normalized growth,"locus YBL061C, strain skt5, active compounds read low",1.01
same,normalized growth,"locus YBR009C, strain hhf1, active compounds read low",0.983
same,normalized growth,"locus YBR023C, strain chs3, active compounds read low",1.02
same,normalized growth,"locus YBR171W, strain sec66, active compounds read low",1.01
same,normalized growth,"locus YBR231C, strain swc5, active compounds read low",0.981
same,normalized growth,"locus YBR279W, strain paf1, active compounds read low",1.02
same,normalized growth,"locus YCL011C, strain gbp2, active compounds read low",1.01
same,normalized growth,"locus YCL016C, strain dcc1, active compounds read low",1.04
same,normalized growth,"locus YCL069W, strain vba3, active compounds read low",1.01
same,normalized growth,"locus YCR088W, strain abp1, active compounds read low",1.01
same,normalized growth,"locus YDL005C, strain med2, active compounds read low",1.02
same,normalized growth,"locus YDL040C, strain nat1, active compounds read low",0.997
same,normalized growth,"locus YDR001C, strain nth1, active compounds read low",1
same,normalized growth,"locus YDR069C, strain doa4, active compounds read low",0.994
same,normalized growth,"locus YDR137W, strain rgp1, active compounds read low",1.08
same,normalized growth,"locus YDR159W, strain sac3, active compounds read low",0.94
same,normalized growth,"locus YDR195W, strain ref2",0.987
same,normalized growth,"locus YDR297W, strain sur2, active compounds read low",0.992
same,normalized growth,"locus YDR334W, strain swr1, active compounds read low",1.02
same,normalized growth,"locus YDR335W, strain msn5, active compounds read low",1.02
same,normalized growth,"locus YDR392W, strain spt3, active compounds read low",1.01
same,normalized growth,"locus YEL003W, strain gim4, active compounds read low",0.99
same,normalized growth,"locus YEL037C, strain rad23, active compounds read low",1
same,normalized growth,"locus YEL061C, strain CIN8 (second series), active compounds read low",1
same,normalized growth,"locus YER015W, strain faa2, active compounds read low",1.01
same,normalized growth,"locus YER016W, strain bim1, active compounds read low",1.04
same,normalized growth,"locus YER111C, strain swi4, active compounds read low",1.02
same,normalized growth,"locus YER155C, strain BEM2 (second series), active compounds read low",1.02
same,normalized growth,"locus YFR010W, strain ubp6, active compounds read low",0.983
same,normalized growth,"locus YGL167C, strain pmr1, active compounds read low",1.01
same,normalized growth,"locus YGL173C, strain kem1, active compounds read low",0.998
same,normalized growth,"locus YGL227W, strain vid30, active compounds read low",1.01
same,normalized growth,"locus YGL240W, strain doc1, active compounds read low",0.991
same,normalized growth,"locus YGL253W, strain hxk2, active compounds read low",1
same,normalized growth,"locus YHR013C, strain ard1, active compounds read low",1.07
same,normalized growth,"locus YHR027C, strain rpn1, active compounds read low",1.01
same,normalized growth,[1],0.98
same,normalized growth,[2],0.965
same,normalized growth,"locus YHR142W, strain chs7, active compounds read low",1.02
same,normalized growth,"locus YJL092W, strain hpr5, active compounds read low",1.01
same,normalized growth,"locus YJL095W, strain BCK1 (second series), active compounds read low",1.01
same,normalized growth,[3],0.974
same,normalized growth,"locus YJL115W, strain asf1, active compounds read low",1.01
same,normalized growth,"locus YJL129C, strain trk1, active compounds read low",1.01
same,normalized growth,"locus YJL154C, strain vps35, active compounds read low",1
same,normalized growth,"locus YJL164C, strain tpk1, active compounds read low",0.988
same,normalized growth,"locus YJL166W, strain qcr8, active compounds read low",0.985
same,normalized growth,"locus YJL187C, strain SWE1, active compounds read low",0.992
same,normalized growth,[4],0.942
same,normalized growth,"locus YKL160W, strain elf1, active compounds read low",1.05
same,normalized growth,"locus YKR026C, strain gcn3, active compounds read low",1
same,normalized growth,"locus YKR091W, strain srl3, active compounds read low",0.999
same,normalized growth,"locus YLL001W, strain dnm1, active compounds read low",0.987
same,normalized growth,"locus YLL026W, active compounds read low",1
same,normalized growth,"locus YLL041C, strain sdh2, active compounds read low",0.991
same,normalized growth,"locus YLR027C, strain aat2, active compounds read low",1.01
same,normalized growth,[5],0.964
same,normalized growth,"locus YLR221C, strain rsa3, active compounds read low",0.992
same,normalized growth,"locus YLR258W, strain gsy2, active compounds read low",1.02
same,normalized growth,"locus YLR262C, strain YPT6 (second series), active compounds read low",1.01
same,normalized growth,"locus YLR320W, strain mms22, active compounds read low",0.956
same,normalized growth,"locus YLR342W, strain FKS1, active compounds read low",1.03
same,normalized growth,"locus YLR357W, strain rsc2, active compounds read low",1
same,normalized growth,"locus YLR370C, strain arc18, active compounds read low",1.01
same,normalized growth,"locus YLR384C, strain iki3, active compounds read low",1.03
same,normalized growth,"locus YML120C, strain ndi1, active compounds read low",0.999
same,normalized growth,"locus YMR058W, strain fet3, active compounds read low",1.01
same,normalized growth,"locus YMR125W, strain sto1, active compounds read low",1
same,normalized growth,"locus YMR129W, active compounds read low",1
same,normalized growth,"locus YMR205C, strain PFK2, active compounds read low",0.981
same,normalized growth,"locus YMR231W, strain pep5, active compounds read low",1
same,normalized growth,"locus YNL071W, strain lat1, active compounds read low",1.01
same,normalized growth,[6],0.902
same,normalized growth,"locus YNL209W, strain ssb2, active compounds read low",1.01
same,normalized growth,"locus YNL248C, strain rpa49, active compounds read low",1.03
same,normalized growth,"locus YNL322C, strain KRE1 (second series), active compounds read low",1.01
same,normalized growth,"locus YNR049C, strain mso1, active compounds read low",0.99
same,normalized growth,"locus YOR001W, strain rrp6, active compounds read low",0.965
same,normalized growth,"locus YOR070C, strain gyp1, active compounds read low",1.01
same,normalized growth,"locus YOR080W, strain dia2, active compounds read low",1.02
same,normalized growth,"locus YOR083W, strain WHI5, active compounds read low",0.996
same,normalized growth,"locus YOR106W, strain vam3, active compounds read low",1.04
same,normalized growth,[7],0.977
same,normalized growth,"locus YOR265W, strain rbl2, active compounds read low",1
same,normalized growth,"locus YOR270C, strain vph1, active compounds read low",1.06
same,normalized growth,"locus YOR290C, strain snf2, active compounds read low",1.06
same,normalized growth,"locus YPL051W, strain arl3, active compounds read low",1.07
same,normalized growth,"locus YPL078C, strain atp4, active compounds read low",1.04
same,normalized growth,"locus YPL106C, strain sse1, active compounds read low",1.07
same,normalized growth,"locus YPL240C, strain hsp82, active compounds read low",1.01
same,normalized growth,[8],0.95
CC(=O)C(Sc1nc2ccccc2s1)C(C)=O,normalized growth,"locus YAR019C, strain CDC15, active compounds read low",0.896
same,normalized growth,"locus YBL105C, strain PKC1, active compounds read low",0.919
same,normalized growth,"locus YBR135W, strain CKS1, active compounds read low",0.915
same,normalized growth,"locus YBR136W, strain MEC1, active compounds read low",0.923
same,normalized growth,"locus YBR160W, strain CDC28, active compounds read low",0.909
same,normalized growth,"locus YDL017W, strain CDC7, active compounds read low",0.919
same,normalized growth,"locus YDL028C, strain MPS1, active compounds read low",0.906
same,normalized growth,"locus YDL101C, strain DUN1, active compounds read low",0.979
same,normalized growth,"locus YDL108W, strain KIN28, active compounds read low",0.93
same,normalized growth,"locus YDL132W, strain cdc53, active compounds read low",0.91
same,normalized growth,"locus YDL214C, strain PRR2, active compounds read low",0.713
same,normalized growth,"locus YDR052C, strain DBF4, active compounds read low",0.916
same,normalized growth,"locus YDR054C, strain cdc34, active compounds read low",0.906
same,normalized growth,"locus YDR226W, strain ADK1, active compounds read low",0.937
same,normalized growth,"locus YDR477W, strain SNF1, active compounds read low",0.778
same,normalized growth,"locus YER123W, strain YCK3, active compounds read low",0.595 (active)
same,normalized growth,"locus YER133W, strain GLC7, active compounds read low",0.812
same,normalized growth,"locus YFL009W, strain cdc4, active compounds read low",0.892
same,normalized growth,"locus YFL029C, strain CAK1, active compounds read low",0.9
same,normalized growth,"locus YFR003C, strain YPI1, active compounds read low",0.926
same,normalized growth,"locus YFR019W, strain FAB1, active compounds read low",0.836
same,normalized growth,"locus YFR028C, strain CDC14, active compounds read low",0.922
same,normalized growth,"locus YGR040W, strain KSS1, active compounds read low",0.798
same,normalized growth,"locus YGR052W, strain FMP48, active compounds read low",0.667
same,normalized growth,"locus YGR092W, strain DBF2, active compounds read low",0.343 (active)
same,normalized growth,[1],0.63 (active)
same,normalized growth,[2],0.547
same,normalized growth,"locus YHR082C, strain KSP1, active compounds read low",0.785
same,normalized growth,"locus YHR205W, strain SCH9, active compounds read low",0.948
same,normalized growth,"locus YIL147C, strain SLN1, active compounds read low",0.921
same,normalized growth,[3],0.521
same,normalized growth,"locus YJL128C, strain PBS2, active compounds read low",0.918
same,normalized growth,"locus YJL157C, strain FAR1, active compounds read low",0.68 (active)
same,normalized growth,"locus YJR016C, strain ILV3, active compounds read low",0.916
same,normalized growth,"locus YJR066W, strain TOR1 (second series), active compounds read low",0.795
same,normalized growth,[4],0.682
same,normalized growth,"locus YKL048C, strain ELM1, active compounds read low",0.929
same,normalized growth,"locus YKL067W, strain YNK1, active compounds read low",0.694 (active)
same,normalized growth,"locus YKL101W, strain HSL1, active compounds read low",0.866
same,normalized growth,"locus YKL193C, strain SDS22, active compounds read low",0.907
same,normalized growth,"locus YKL203C, strain TOR2, active compounds read low",0.879
same,normalized growth,[5],0.591 (active)
same,normalized growth,"locus YLR133W, strain CKI1, active compounds read low",0.765
same,normalized growth,"locus YLR403W, strain SFP1, active compounds read low",0.764
same,normalized growth,"locus YML070W, strain DAK1, active compounds read low",0.699
same,normalized growth,"locus YMR001C, strain CDC5, active compounds read low",0.91
same,normalized growth,"locus YMR205C, strain PFK2 (second series), active compounds read low",0.749
same,normalized growth,"locus YMR277W, strain FCP1, active compounds read low",0.892
same,normalized growth,"locus YNL006W, strain LST8, active compounds read low",0.901 (active)
same,normalized growth,"locus YNL020C, strain ARK1, active compounds read low",0.739
same,normalized growth,"locus YNL161W, strain CBK1, active compounds read low",0.906
same,normalized growth,[6],0.561 (active)
same,normalized growth,"locus YNL207W, strain RIO2, active compounds read low",0.937
same,normalized growth,"locus YNL222W, strain SSU72, active compounds read low",0.907
same,normalized growth,"locus YNL307C, strain MCK1 (second series), active compounds read low",0.807
same,normalized growth,"locus YOL078W, strain AVO1, active compounds read low",0.908
same,normalized growth,"locus YOL136C, strain PFK27, active compounds read low",0.694
same,normalized growth,"locus YOR061W, strain CKA2, active compounds read low",0.752
same,normalized growth,"locus YOR119C, strain RIO1, active compounds read low",0.827
same,normalized growth,[7],0.591
same,normalized growth,"locus YOR329C, strain SCD5, active compounds read low",0.925
same,normalized growth,"locus YPL031C, strain PHO85, active compounds read low",0.729
same,normalized growth,"locus YPL153C, strain RAD53, active compounds read low",0.734
same,normalized growth,"locus YPL204W, strain HRR25, active compounds read low",0.757
same,normalized growth,"locus YPL209C, strain IPL1, active compounds read low",0.914
same,normalized growth,[8],0.6 (active)
same,normalized growth,"locus YPR025C, strain CCL1, active compounds read low",0.916
same,normalized growth,"locus YPR106W, strain ISR1, active compounds read low",0.945
same,normalized growth,"locus YPR111W, strain DBF20, active compounds read low",0.946
same,normalized growth,"strain NNK1, active compounds read low",0.948
same,normalized growth,"strain TSCII, active compounds read low",0.891
